From PubChem BioAssay (Tox21) come the findings set out here.

The target of assay [1] is Progesterone receptor (Homo sapiens) (UniProt P06401). As to the kind of experiment: qHTS assay to identify small molecule agonists of the progesterone receptor (PR) signaling pathway (AID 1346784; calls by dose curve; note: nearly all actives have a fitted effect of over 30% in size). A digest of the protocol:
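Cells (PR-UAS-bla HEK 293T, GripTite) were plated in assay medium containing 2% charcoal-stripped FBS and incubated 6 hr. Test compounds in DMSO were added for 16 hr at 37C. FRET substrate was then loaded for 2 hr at room temperature before fluorescence reading.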
For orientation: In qHTS, concentration-response curves come from the screen itself.

Assay [2] has the same target. As to the kind of experiment: qHTS assay to identify small molecule antagonists of the progesterone receptor (PR) signaling pathway (AID 1346795; active = well fitted inhibition curve with a large enough effect in the signal ratio in the repeat runs, not every such curve was filed as active; the % refers to the signal ratio). In short, it runs like this:
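Antagonist mode: compounds tested against 1 nM (final) promegestone stimulation in HEK293T cells expressing PR-UAS-bla reporter, 16 hr at 37C, 5% CO2; beta-lactamase activity detected via B/G FRET substrate after 2 hr at room temperature.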

Assay [3] is described as follows: qHTS assay to identify small molecule antagonists of the progesterone receptor (PR) signaling pathway - cell viability counter screen (AID 1346798). Note: series mostly up to about 92 µM; nearly all actives have a fitted effect of over 50% in size. A digest of the protocol:
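Counter screen for cytotoxicity: viability of PR-UAS-bla HEK293T cells was measured with CellTiter-Glo luminescence following 16 hr compound exposure in the presence of R5020.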

Assay [4] is described as follows: qHTS assay to identify small molecule agonists of the progesterone receptor (PR) signaling pathway - cell viability counter screen (AID 1346799; calls by dose curve; note: nearly all actives have a fitted effect of over 45% in size). In short, it runs like this:
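Cells (PR-UAS-bla HEK293T) are plated at 3,000/well in 2% charcoal-stripped FBS medium, rested 6 hr, dosed and incubated 16 hr at 37C. CellTiter-Glo is then added and luminescence measured after 30 min at room temperature.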

Assay [5] is described as follows: qHTS assay to identify small molecule agonists of the TGF-beta/Smad signaling pathway - cell viability counter screen (AID 1346829). Note: top concentration of the series differs between compounds; nearly all actives have a fitted effect of over 45% in size. In short, it runs like this: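 SBE-bla HEK 293T cells plated overnight, compound exposure 5 hr at 37 C. Viability read in the same wells by CellTiter-Glo luminescence after 30 min at room temperature, following the beta-lactamase read.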

Assay [6] deals with Thyrotropin-releasing hormone receptor (Homo sapiens) (UniProt P34981). As to the kind of experiment: qHTS assay to identify small molecule antagonists of the thyrotropin-releasing hormone receptor (TRHR) signaling pathway (AID 1346877; active = well fitted inhibition curve with a large enough effect in the repeat runs, not every such curve was filed as active; note: series mostly up to about 51 µM). A digest of the protocol: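 Intracellular calcium fluorescence, read kinetically every second over 3 min, reports TRH-evoked signalling in HEK293 cells carrying TRHR. Test compounds were added 5 min ahead of a 1 nM TRH challenge.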
Thyrotropin-releasing hormone receptor (Homo sapiens), sequence (P34981 whole entry, looked up): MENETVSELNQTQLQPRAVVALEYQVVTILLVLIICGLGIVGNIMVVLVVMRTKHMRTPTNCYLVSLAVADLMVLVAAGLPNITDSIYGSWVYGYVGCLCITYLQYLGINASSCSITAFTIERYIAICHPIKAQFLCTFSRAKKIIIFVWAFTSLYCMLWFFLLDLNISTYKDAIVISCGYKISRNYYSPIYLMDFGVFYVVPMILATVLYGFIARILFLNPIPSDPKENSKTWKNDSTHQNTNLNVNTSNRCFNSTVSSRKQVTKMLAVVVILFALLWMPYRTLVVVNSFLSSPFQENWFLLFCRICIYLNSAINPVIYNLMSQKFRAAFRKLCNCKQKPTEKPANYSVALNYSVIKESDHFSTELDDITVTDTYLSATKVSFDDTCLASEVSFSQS

For assay [7] the target is unchanged. The experiment in a line: qHTS assay to identify small molecule agonists of the thyrotropin-releasing hormone receptor (TRHR) signaling pathway (AID 1346891; calls by dose curve;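 note: HEK293 cells expressing TRHR with calcium dye readout; series mostly up to about 58 µM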). In short, it runs like this: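 Cells: TRHR-Hek293, seeded and incubated 18 h. Dye loading: 2 h at 37 °C. Compound added from DMSO stock by pin tool. Read-out: kinetic calcium fluorescence over 3 min.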

Assay [8] is described as follows: Human pregnane X receptor (PXR) small molecule agonists, qHTS cell viability counter screen (AID 1346977). Note: nearly all actives have a fitted effect of over 50% in size. In short, it runs like this: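 Cytotoxicity counter screen run in the same wells as the PXR luciferase assay, using PXR-Luc HepG2 cells in charcoal-stripped serum medium. Viability: CellTiter-Fluor fluorescence after 24hr compound treatment.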
A short description of assay [9]: Caspase-3/7 induction in HepG2 cells by small molecules, qHTS assay (AID 1346978). Note: nearly all actives have a fitted effect of over 15% in size. A digest of the protocol:
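Caspase-3/7 induction was measured by Caspase-Glo 3/7 luminescence (30 min, room temperature) after a 17 hr compound exposure of wild-type HepG2 cells seeded at 2,000 per well and pre-incubated 5 hr.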

Assay [10] is described as follows: Caspase-3/7 induction in CHO-K1 cells by small molecules, qHTS cell viability counter screen (AID 1346979). Note: nearly all actives have a fitted effect of over 35% in size. A digest of the protocol: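 Cytotoxicity counter screen run in parallel with the caspase-3/7 assay: CHO-K1 cells, 16hr compound treatment at 37C, then CellTiter-Fluor for 1hr before fluorescence reading.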
A short description of assay [11]: Caspase-3/7 induction in CHO-K1 cells by small molecules, qHTS assay (AID 1346980). Note: nearly all actives have a fitted effect of over 15% in size. A digest of the protocol: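 Luminescent Caspase-Glo 3/7 read (30min, room temperature) quantified apoptosis induction. Cells were wild-type CHO-K1, treated with compound for 17hr at 37 C and 5% CO2.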
Assay [12] can be described thus: Caspase-3/7 induction in HepG2 cells by small molecules, qHTS cell viability counter screen (AID 1346981). Note: series mostly up to about 92 µM; nearly all actives have a fitted effect of over 30% in size. A digest of the protocol: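 HepG2, WT, 2,000 cells/well; 5 hr pre-incubation 37 C/5% CO2; compound pin-transferred from DMSO; 16 hr exposure; CellTiter-Fluor, 1 hr; fluorescence read.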
The target in assay [13] is Nuclear receptor subfamily 1 group I member 2 (Rattus norvegicus) (UniProt Q9R1A7). The experiment in a line: Rat pregnane X receptor (rPXR) activation by small molecules, qHTS assay (AID 1346983). Note: nearly all actives have a fitted effect of over 20% in size. As to conditions: rPXR luciferase reporter cells, One-Glo luminescence, 24 h; stronger effect = higher value. In short, it runs like this:
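Luminescent readout (One-Glo luciferase, 30 min room temperature) followed 24 hr compound treatment at 37 C of rPXR cells plated 2,000 per well and preincubated 5hr; qHTS format with compounds delivered in DMSO.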

Assay [14] addresses Nuclear receptor subfamily 1 group I member 2 (Homo sapiens) (UniProt O75469). The experiment in a line: CYP3A4 induction through human pregnane X receptor (PXR) by small molecules, qHTS assay (AID 1346984). Note: nearly all actives have a fitted effect of over 40% in size. Note: potency is the fitted concentration of half-maximal effect. In short, it runs like this: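 Luminescence readout: luciferase signal after One-Glo (30 min, room temperature), following 3 h at 37C with 3uM final Luciferin-IPA P450 substrate. Cells were DPX-2 (HepG2, PXR/CYP3A4-luc co-transfected) dosed for 24 h.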

Assay [15] has the same target. As to the kind of experiment: Human pregnane X receptor (PXR) activation by small molecules, qHTS assay (AID 1346985). Note: nearly all actives have a fitted effect of over 40% in size. A digest of the protocol:
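DPX-2 cells (HepG2 co-transfected with a PXR response element and a CYP3A4-promoter luciferase construct) were seeded at 2,000 per well, rested 5 hr at 37C, then exposed to DMSO-dissolved compounds for 24 hr. Activation was read as luciferase luminescence.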

Assay [16] addresses Cytochrome P450 2D6 (Homo sapiens) (UniProt P10635). The experiment in a line: Cytochrome P450 Family 2 Subfamily D Member 6 (CYP2D6) small molecule antagonists: luciferase reporter qHTS assay (AID 1671196). Note: series mostly up to about 120 µM; nearly all actives have a fitted effect of over 50% in size. In short, it runs like this:
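Read-out is luminescence from luciferin formed by CYP2D6 turnover of a proluciferin substrate, recorded as relative luminescence units. Reactions ran 1 h at room temperature after NADPH regeneration solution was added.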
On the technique in general: Reporter assays use an easily measured gene product as a stand-in for the process of interest.

The nature of assay [17]: qHTS assay to identify small molecule antagonists of the TGF-beta/Smad signaling pathway - cell viability counter screen (AID 1346824). Note: nearly all actives have a fitted effect of over 50% in size. In short, it runs like this: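 Cytotoxicity counter-screen run in the same wells as the beta-lactamase Smad reporter read: CellTiter-Glo luminescence after 30 min at room temperature. HEK 293T SBE-bla cells had 5 hr compound exposure at 37 C with TGF-beta1 (0.25 ng/mL stock).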

Assay [18] deals with Nuclear receptor subfamily 1 group I member 2 (Homo sapiens) (UniProt O75469). As to the kind of experiment: Human pregnane X receptor (PXR) small molecule agonists, qHTS assay (AID 1346982). Note: nearly all actives have a fitted effect of over 35% in size. Note: potency is the fitted concentration of half-maximal effect. A digest of the protocol:
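Luciferase signal from ONE-Glo (30 min, room temperature) measured activation of hPXR-driven CYP3A4 reporter expression in PXR-Luc HepG2 cells treated with compounds for 24 hr at 37 C.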

Assay [19] can be described thus: qHTS assay to identify small molecule agonists of the TGF-beta/Smad signaling pathway (AID 1346859; active = well fitted activation curve with a large enough effect in the signal ratio in the repeat runs, not every such curve was filed as active; the % refers to the signal ratio; note: series mostly up to about 77 µM). In short, it runs like this:
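Reporter line: HEK 293T with stably integrated SBE-controlled beta-lactamase. Compound exposure lasts 5 hr at 37 C and 5% CO2; substrate loading follows for 2 hr at room temperature, with emission read at 460 and 530 nm.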

Assay [20] deals with Cytochrome P450 2C19 (Homo sapiens) (UniProt P33261). As to the kind of experiment: Cytochrome P450 Family 2 Subfamily C Member 19 (CYP2C19) small molecule antagonists: luciferase reporter qHTS assay (AID 1671197). Note: series mostly up to about 120 µM; nearly all actives have a fitted effect of over 65% in size. In short, it runs like this: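 P450-Glo CYP2C19 system: enzyme-substrate mix with compound 10 min at room temperature, then NADPH regeneration solution, 1 h at 37C. Proluciferin-to-luciferin conversion detected by luminescence after 20 min with detection reagent; ketoconazole as positive control.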
Cytochrome P450 2C19 (Homo sapiens), sequence (P33261 whole entry, looked up): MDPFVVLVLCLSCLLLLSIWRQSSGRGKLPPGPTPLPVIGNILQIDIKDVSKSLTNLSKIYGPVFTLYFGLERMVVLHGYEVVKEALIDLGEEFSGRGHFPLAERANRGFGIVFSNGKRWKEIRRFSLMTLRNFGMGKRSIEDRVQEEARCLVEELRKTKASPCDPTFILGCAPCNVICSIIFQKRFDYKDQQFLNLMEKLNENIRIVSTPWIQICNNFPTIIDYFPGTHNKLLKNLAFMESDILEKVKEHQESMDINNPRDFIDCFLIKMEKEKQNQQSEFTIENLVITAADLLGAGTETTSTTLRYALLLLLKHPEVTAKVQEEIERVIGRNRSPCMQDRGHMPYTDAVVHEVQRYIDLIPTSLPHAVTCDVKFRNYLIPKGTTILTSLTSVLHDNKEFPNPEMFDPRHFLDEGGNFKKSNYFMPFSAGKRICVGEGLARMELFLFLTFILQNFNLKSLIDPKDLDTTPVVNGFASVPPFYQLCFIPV

SMILES strings stand for the structures. A number with no mark means an inactive call. Results filed as inconclusive are left out. Calls of active or inactive are those of the source. Unless noted, calls come from the whole dose curve; as a rule, active = well fitted curve in the direction sought with a large enough effect in the repeat runs; inconclusive = weak or mixed curves; inactive = no such curve, though single readings can be large; an effect the other way counts as inactive or inconclusive.
% is set by controls: 0 for no effect and ±100 for the full control effect.

Nuclear receptor subfamily 1 group I member 2 (Homo sapiens), sequence (O75469 whole entry, looked up): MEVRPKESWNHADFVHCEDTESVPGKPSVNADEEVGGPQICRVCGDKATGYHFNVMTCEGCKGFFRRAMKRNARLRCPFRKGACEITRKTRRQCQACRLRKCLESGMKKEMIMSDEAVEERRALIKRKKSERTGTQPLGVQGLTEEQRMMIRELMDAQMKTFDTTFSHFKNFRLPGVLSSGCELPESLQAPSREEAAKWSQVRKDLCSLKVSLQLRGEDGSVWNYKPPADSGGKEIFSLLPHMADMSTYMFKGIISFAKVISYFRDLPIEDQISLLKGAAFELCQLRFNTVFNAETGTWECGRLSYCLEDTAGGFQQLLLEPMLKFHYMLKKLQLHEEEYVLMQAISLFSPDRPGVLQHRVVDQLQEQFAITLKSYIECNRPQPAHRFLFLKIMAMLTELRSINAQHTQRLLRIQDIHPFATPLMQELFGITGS
Progesterone receptor (Homo sapiens), sequence (P06401 whole entry, looked up): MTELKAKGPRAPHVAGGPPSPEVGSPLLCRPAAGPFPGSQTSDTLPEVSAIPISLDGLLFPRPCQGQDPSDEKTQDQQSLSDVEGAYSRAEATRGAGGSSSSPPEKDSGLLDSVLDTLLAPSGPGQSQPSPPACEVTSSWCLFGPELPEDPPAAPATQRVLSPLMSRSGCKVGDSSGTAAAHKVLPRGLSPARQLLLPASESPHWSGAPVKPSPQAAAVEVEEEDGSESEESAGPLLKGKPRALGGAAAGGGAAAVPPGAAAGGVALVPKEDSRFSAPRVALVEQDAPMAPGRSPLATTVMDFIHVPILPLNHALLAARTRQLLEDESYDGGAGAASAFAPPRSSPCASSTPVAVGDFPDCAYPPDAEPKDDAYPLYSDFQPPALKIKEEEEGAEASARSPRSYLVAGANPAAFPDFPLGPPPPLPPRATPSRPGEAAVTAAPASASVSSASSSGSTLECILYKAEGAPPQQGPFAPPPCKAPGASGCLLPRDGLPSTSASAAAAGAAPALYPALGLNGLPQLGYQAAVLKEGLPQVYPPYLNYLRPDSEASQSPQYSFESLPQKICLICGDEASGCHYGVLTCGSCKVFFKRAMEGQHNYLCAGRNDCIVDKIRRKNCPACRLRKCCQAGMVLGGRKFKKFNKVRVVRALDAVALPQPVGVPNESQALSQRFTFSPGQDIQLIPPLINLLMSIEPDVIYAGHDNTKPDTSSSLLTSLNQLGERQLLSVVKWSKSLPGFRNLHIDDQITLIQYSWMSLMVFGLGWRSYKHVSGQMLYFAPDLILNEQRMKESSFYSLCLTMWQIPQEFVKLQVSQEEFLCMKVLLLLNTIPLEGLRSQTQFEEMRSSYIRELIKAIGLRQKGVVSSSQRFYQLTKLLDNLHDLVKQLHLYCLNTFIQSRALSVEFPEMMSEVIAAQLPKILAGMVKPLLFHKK
Nuclear receptor subfamily 1 group I member 2 (Rattus norvegicus), sequence (Q9R1A7 whole entry, looked up): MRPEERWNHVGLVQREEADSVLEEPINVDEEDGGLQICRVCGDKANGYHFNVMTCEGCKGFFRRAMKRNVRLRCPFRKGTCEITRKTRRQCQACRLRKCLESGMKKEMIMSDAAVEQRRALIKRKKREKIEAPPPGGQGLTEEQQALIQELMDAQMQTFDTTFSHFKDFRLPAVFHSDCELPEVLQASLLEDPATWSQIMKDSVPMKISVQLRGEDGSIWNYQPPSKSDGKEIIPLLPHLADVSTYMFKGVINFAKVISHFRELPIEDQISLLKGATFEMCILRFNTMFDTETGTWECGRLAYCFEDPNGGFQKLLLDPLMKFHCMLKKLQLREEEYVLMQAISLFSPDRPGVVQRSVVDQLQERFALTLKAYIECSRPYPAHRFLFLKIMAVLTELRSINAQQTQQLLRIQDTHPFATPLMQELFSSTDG
Cytochrome P450 2D6 (Homo sapiens), sequence (P10635 whole entry, looked up): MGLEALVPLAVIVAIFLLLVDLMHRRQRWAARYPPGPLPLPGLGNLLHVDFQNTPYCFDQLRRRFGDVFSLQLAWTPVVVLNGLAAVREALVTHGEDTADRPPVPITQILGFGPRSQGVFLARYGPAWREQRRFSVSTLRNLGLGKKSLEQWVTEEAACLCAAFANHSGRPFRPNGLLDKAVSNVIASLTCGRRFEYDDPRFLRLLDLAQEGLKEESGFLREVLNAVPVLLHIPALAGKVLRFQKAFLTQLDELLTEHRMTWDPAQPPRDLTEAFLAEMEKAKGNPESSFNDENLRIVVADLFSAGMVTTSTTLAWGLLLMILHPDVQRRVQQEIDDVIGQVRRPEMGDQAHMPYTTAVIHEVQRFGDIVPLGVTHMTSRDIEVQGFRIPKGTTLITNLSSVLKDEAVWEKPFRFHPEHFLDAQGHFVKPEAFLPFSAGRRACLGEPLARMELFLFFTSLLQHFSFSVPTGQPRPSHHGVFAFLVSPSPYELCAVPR

For `CC(=O)N[C@@H](CCC(=O)O)C(=O)O`, the Potency entry in assay [1], in [2], in assay [3], in [4], in assay [8] and in assay [9] was “inactive” in each case. Also, the Potency result in assay [10], in assay [12], in assay [14], in [15] and in assay [16] was “inactive” throughout. The call in [5], in assay [6], in [7] and in assay [11] was inactive. In [13], the max activation is -1.49%.

`CC(C)c1ccc2cc(C(C)C)ccc2c1`: the Potency result in assay [1], in [2], in [3], in [4], in assay [8] and in [10] was “inactive” throughout. Moreover, the Potency entry in assay [12] and in assay [16] was “inactive” throughout. In addition, the compound was classed as inactive in [17], in [5], in assay [7] and in [11]. Also, the Potency in assay [18] was 61.1 µM (active).

On to `COc1ccc(-c2cc(=O)c3c(O)cc(O[C@@H]4O[C@H](CO[C@@H]5O[C@@H](C)[C@H](O)[C@@H](O)[C@H]5O)[C@@H](O)[C@H](O)[C@H]4O)cc3o2)cc1O`, for which the Potency result in assay [1], in [2], in assay [3], in assay [4], in assay [8] and in assay [9] was “inactive” in each case. Moreover, the Potency result in assay [10], in [12], in assay [18], in [15] and in [20] was “inactive” in each case. The result in assay [17], in [19], in [6], in assay [7] and in assay [11] was inactive. Also, the max activation in [13] is -2.2%. The Potency in assay [14] is 12.6 µM (active).

On to `CN(C)CCOCCO`, for which the Potency entry in [1], in assay [2], in assay [3], in assay [4], in assay [8] and in assay [9] was “inactive” throughout. Moreover, the Potency entry in assay [12], in assay [18], in [16] and in [20] was “inactive” in each case. Also, the call in [5], in [19], in assay [6], in assay [7] and in assay [11] was inactive.

Take `CCCCCCOC(=O)CC`: the Potency result in assay [1], in assay [2], in assay [3], in assay [4], in [8] and in assay [9] was “inactive” each time. The Potency entry in assay [12] and in assay [20] was “inactive” in each case. Besides, the call in [5], in assay [19], in assay [6], in [7] and in assay [11] was inactive.

For the compound `O=S(O)(O)=S`, the values for the activation in [1], in [19] and in [18] were -0.0718% [at 8.39 µM], 3.3% [at 6.97 µM] and 4.46% [at 8.39 µM], respectively. Besides, the figures for the activity change, negative = inhibition in assay [2] and in assay [20] were 2.55% [at 8.39 µM] and -17.3% [at 10.5 µM], respectively. Further, the activity change, negative = cytotoxicity in assay [3] is 5.98% [at 8.39 µM]; in assay [4], -1.49% [at 8.39 µM]; in assay [5] it was 1.63% [at 6.97 µM]; in assay [8] it was -0.159% [at 8.39 µM]; in assay [10] it was 4.08% [at 8.39 µM]; in [12], -0.702% [at 8.39 µM]. In addition, in [9], the caspase activation was 0.115% [at 8.39 µM]. For the same compound, the caspase-3/7 activation in assay [11] is 0.413% [at 8.39 µM].

As to `N[C@@H](CCC(=O)N[C@@H](CS)C(=O)NCC(=O)O)C(=O)O`, the activation in assay [1] was -0.471% [at 19 µM]. In addition, in [2], the activity change, negative = inhibition is 1.1% [at 18.9 µM]. Also, the activity change, negative = cytotoxicity in assay [3] is 2.33% [at 18.9 µM]; in assay [4] it was 3.29% [at 19 µM]; in [5] it was 1.41% [at 15.8 µM]; in assay [8], 1.19% [at 19 µM]; in [10], 5.61% [at 19 µM]; in assay [12], -0.0408% [at 19 µM]. Besides, the viability change, negative = cytotoxic in assay [17] was 18.5% [at 15.8 µM]. Also, in assay [9], the caspase activation was -1.46% [at 19 µM]. Besides, the caspase-3/7 activation in [11] was -0.229% [at 19 µM]. Further, the max activation in [13] is 3.38%.
